# Screens (PubChem)
# p53null 39C kill – qHTS Screen for Compounds that Selectively Target Cancer Cells with p53 Mutations: Cytotoxicity of p53 Null Cells at the Nonpermissive Temperature | Potency, µM (titrated, usually from 46.1 µM), most hits filed as cytotoxic | hit rate 0.97% among 55,000 | H1299 p53-null (neo) cells, 39C, ATPlite viability, 24 h; further: nearly all actives have a fitted effect of over 50% in size
#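 ATP-luminescence viability readout (ATPlite, 20 min RT) after 24 hr compound treatment at 39C of H1299-neo or H1299-p53A138V cells; titration up to 46 uM; normalized to DMSO and 100 uM tamoxifen; Hill-fit AC50.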
# FH mod – Identification of activators of human fumarate hydratase by quantitative high-throughput screening. Potency, µM (highest dose often 79.9 µM), hits mostly inhibitors. AID 1347055, 2019. FH coupled MDH/diaphorase resazurin fluorescence, 15 min. Fumarate hydratase, mitochondrial (Homo sapiens), P07954. hit rate 0.22% among 54,000; further: the screen sought activators but most active calls are inhibition curves; nearly all actives have a fitted effect of over 45% in size
# p53null 32C kill – qHTS Screen for Compounds that Selectively Target Cancer Cells with p53 Mutations: Cytotoxicity of p53 Null Cells at the Permissive Temperature; H1299-neo p53 null cells, ATP luminescence, 24 h, 32C; Potency, µM (titrated, usually from 46.1 µM), actives largely listed as cytotoxic; hit rate 0.62% among 55,000; further: nearly all actives have a fitted effect of over 55% in size
#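 H1299-neo, 600 cells/well; overnight 37C; cpd up to 46 uM, 24 h at 32C; ATPlite luminescence after 20 min RT; normalized to DMSO (0%) and tamoxifen 100 uM (100% kill); Hill-fit AC50.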
# SKOV3 invasion – Primary qHTS assay for Inhibitors of ovarian cancer metastasis using an organotypic tumor microenvironment (TME) model. AID 1963576, 2024. Potency, µM (doses to about 45.8 µM), most hits filed as inhibitors. SKOV3ip1-GFP adhesion/invasion on 3D omental model, fluorescence. hit rate 0.1% among 46,000; further: nearly all actives have a fitted effect of over 65% in size
#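 Primary human omental fibroblast/mesothelial 3D culture pre-formed 48 h. SKOV3ip1-GFP cells added with compounds (0.36-46 umol/L), incubated 2 h RT/16 h 37 C, fixed; GFP cells quantified at 488/509 nm.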
# NTMT1 inhibitor – Primary qHTS for Inhibitors of N-terminal methyltransferase 1 (NTMT1): MTaseGlo Assay | N-terminal Xaa-Pro-Lys N-methyltransferase 1 (Homo sapiens), Q9BV86 | NTMT1 MTase-Glo SAH luminescence, purified enzyme | Potency, µM (doses to about 114 µM), actives largely listed as inhibitors | hit rate 2.5% among 59,000 | AID 1645870, 2021; further: nearly all actives have a fitted effect of over 65% in size
# Target sequence (Q9BV86 whole entry, looked up): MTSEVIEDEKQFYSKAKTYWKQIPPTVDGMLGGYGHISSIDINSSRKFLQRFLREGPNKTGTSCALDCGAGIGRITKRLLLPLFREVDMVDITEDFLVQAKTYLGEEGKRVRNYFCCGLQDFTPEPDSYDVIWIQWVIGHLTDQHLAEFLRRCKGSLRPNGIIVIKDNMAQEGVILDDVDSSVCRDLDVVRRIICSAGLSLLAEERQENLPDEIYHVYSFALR
# CLK4 inh – Confirmation Assay for Inhibitors of CDC-like Kinase 4 (Kinase-Glo Assay): SAR round 2 | recombinant Clk4, Kinase-Glo ATP luminescence, 4.5 h | hit rate 90% among 90 | shares compounds with NTMT1 inhibitor | Potency, µM (series often up to 76.9 µM), hits mostly inhibitors
# Sfp qHTS opt – qHTS Assay for Inhibitos of Bacillus subtilis Sfp phosphopantetheinyl transferase (PPTase): Chemistry Optimization Followup; Potency, µM (top dose mostly 114 µM), hits mostly inhibitors; shares compounds with NTMT1 inhibitor; purified Sfp PPTase enzyme activity, qHTS; hit rate 78% among 230; AID 540350, 2011
# HM489 growth – qHTS for Inhibitos of Bacillus subtilis Sfp phosphopantetheinyl transferase (PPTase): Chemistry Optimization Followup in B. Subtilis HM489; Potency, µM (highest dose often 114 µM), usual class: inhibitors; AID 540353, 2011; B. subtilis HM489 (acpS-) growth, BacTiter-Glo, 5 h; hit rate 50% among 220; shares compounds with NTMT1 inhibitor
# Sfp gel opt – Gel-Based Assay for Inhibitos of Bacillus subtilis Sfp phosphopantetheinyl transferase (PPTase): Chemistry Optimization Followup. shares compounds with NTMT1 inhibitor. purified Sfp PPTase, gel-based product detection. Potency, µM (doses to about 250 µM), actives largely listed as inhibitors. hit rate 54% among 220
# Sfp inh SAR2 – qHTS Assay for Inhibitors of Bacillus subtilis Sfp phosphopantetheinyl transferase (PPTase): SAR Round 2; purified Sfp enzyme, PPTase activity, qHTS; shares compounds with NTMT1 inhibitor; hit rate 87% among 230; Potency, µM (titrated, usually from 57.1 µM), most hits filed as inhibitors
# USP2a K63 – Confirmation Assay for Inhibitors of Ubiquitin-specific Protease USP2a Using CHOP2 as the Reporter: K633; shares compounds with NTMT1 inhibitor; USP2 cleavage of DiUb K63-3IQF, fluorescence kinetic; Potency, µM (top dose mostly 57.5 µM), usual class: inhibitors; hit rate 80% among 30; AID 652172, 2013
# Casp6 inh – qHTS for Inhibitors of Ubiquitin-specific Protease USP2a Using CHOP2 as the Reporter: Caspase 6 Assay; Caspase 6 enzyme, Caspase-Glo 6 luminescence; activity change, negative = inhibition, % at 46.1 µM; shares compounds with NTMT1 inhibitor; 30 tested, under 10 active
# HSD17B4 inh – Extended Characterization of HPGD Inhibitors: Counterscreen Against HSD17b4; shares compounds with NTMT1 inhibitor; hit rate 10% among 230; AID 743187, 2013; Potency, µM (doses to about 57.1 µM), usual class: inhibitors; purified HSD17B4, estradiol/NAD+, NADH fluorescence
# ALDH1A1 counter – Extended Characterization of HPGD Inhibitors: Counterscreen Against ALDH1A1; hit rate 93% among 230; recombinant ALDH1A1, NADH fluorescence, propionaldehyde/NAD+; AID 743195, 2013; shares compounds with NTMT1 inhibitor; Potency, µM (series often up to 57.1 µM), usual class: inhibitors
# Target sequence (P00352 whole entry, looked up): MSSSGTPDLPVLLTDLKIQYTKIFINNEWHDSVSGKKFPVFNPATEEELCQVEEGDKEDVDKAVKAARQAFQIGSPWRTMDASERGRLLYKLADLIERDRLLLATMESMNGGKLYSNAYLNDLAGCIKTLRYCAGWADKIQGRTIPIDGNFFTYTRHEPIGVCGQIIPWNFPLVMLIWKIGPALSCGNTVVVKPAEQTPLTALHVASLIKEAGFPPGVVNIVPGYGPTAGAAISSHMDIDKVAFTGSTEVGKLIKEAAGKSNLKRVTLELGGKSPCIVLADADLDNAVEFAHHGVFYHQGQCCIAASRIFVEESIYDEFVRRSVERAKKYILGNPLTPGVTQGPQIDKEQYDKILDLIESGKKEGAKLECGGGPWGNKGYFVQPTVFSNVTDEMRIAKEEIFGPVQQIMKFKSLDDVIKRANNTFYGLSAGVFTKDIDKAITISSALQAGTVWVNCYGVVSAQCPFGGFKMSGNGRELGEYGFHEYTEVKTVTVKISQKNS
# NNMT counter – Counterscreen qHTS for Inhibitors of N-terminal methyltransferase 1 (NTMT1): NNMT MTaseGlo assay. shares compounds with NTMT1 inhibitor. NNMT MTase-Glo luminescence, SAH detection. Potency, µM (series often up to 57.1 µM), usual class: inhibitors. hit rate 10% among 120. AID 1645878, 2021
# Numbers stand for hits; - = inactive; ? = inconclusive; . = not tested or not shown. This excerpt belongs to a sample that is enriched for hits. The call rests on the fitted dose curve; in most records, active means well fitted curve in the direction sought with a large enough effect; inconclusive means small, poorly fitted or top-dose-only effect, or another doubt; inactive means no such curve, though single readings can be large; an effect the other way counts as inactive or inconclusive.
SMILES,p53null 39C kill,FH mod,p53null 32C kill,SKOV3 invasion,NTMT1 inhibitor,NNMT counter,others
Cc1cc(-c2nnc3n2CCCCC3)c(C)n1-c1cccc(C(F)(F)F)c1,.,.,.,.,-,.,HSD17B4 inh=-;ALDH1A1 counter=?
Cc1ccc(S(=O)(=O)Nc2ccc(Cl)cc2C(=O)Nc2nc(-c3ccccc3)cs2)cc1,.,.,.,.,?,.,USP2a K63=1.22µM;Casp6 inh=-
COc1cc2nc(N3CCN(C(=O)c4ccco4)C4CCCCC43)nc(N)c2cc1OC (centres undefined),.,-,.,.,?,-,
COc1ccc(C(=O)COC(=O)CCCC(=O)Nc2ccc(C(C)=O)cc2)cc1,-,-,-,-,-,.,
CCCNc1ccc2ncc(-c3ccc4[nH]ncc4c3)n2n1,.,-,.,.,28.2µM,14.1µM,
C=C[C@H]1C(O[C@@H]2O[C@H](CO)[C@@H](O)[C@H](O)[C@H]2O)OC=C2C(=O)N3CCc4c([nH]c5ccccc45)[C@H]3C[C@H]21 (some centres undefined),.,-,.,.,-,.,
Cc1ccc(S(=O)(=O)Nc2cccnc2C(=O)Nc2nc(-c3ccccc3)cs2)cc1,.,.,.,.,-,.,
Cc1ccc(S(=O)(=O)Nc2ncccc2C(=O)Nc2nc(-c3ccccc3)cs2)cc1,.,.,.,.,.,.,USP2a K63=3.43µM;Casp6 inh=-
COc1ccc(OC)c2sc(N3CCN(C(=O)c4ccco4)CC3)nc12,-,-,-,-,-,.,
COc1ccc(N2CCN(C(=S)Nc3cc(C)ccn3)CC2)cc1,.,.,.,.,50.1µM,.,Sfp qHTS opt=11.8µM;HM489 growth=33.2µM;Sfp gel opt=-;Sfp inh SAR2=10.2µM;HSD17B4 inh=-;ALDH1A1 counter=6.81µM
C=CCc1ccc(O[C@@H]2O[C@H](CO)[C@@H](O)[C@H](O)[C@H]2O)c(OC)c1,.,-,.,.,-,.,
Cc1ccnc(NC(=S)N2CCN(c3ccc(N)cc3)CC2)c1,.,.,.,.,?,.,Sfp qHTS opt=?;HM489 growth=?;Sfp gel opt=-;Sfp inh SAR2=10.2µM;HSD17B4 inh=?;ALDH1A1 counter=9.61µM
CCCCCN1C(C(=O)c2ccccc2)=C(OC(=O)CC)c2ccccc2S1(=O)=O,?,?,?,-,-,.,
COCc1c(O)c(C(=O)O)c(C)c2c1OC(=O)c1c(C)cc(O)c(CO)c1O2,.,-,.,.,?,.,
O=C(Nc1ccc(NC(=O)c2cc3ccccc3o2)cc1)c1ccccc1,-,-,-,-,-,.,
CC[N+]1(C/C2=C/CCCCCC2)CCC(NC(=O)C2c3cc(Cl)ccc3Oc3ccc(Cl)cc32)CC1 (centres undefined),.,-,.,.,?,?,
O=C(Nc1ccc2oc(=O)ccc2c1)c1cc2ccccc2o1,-,.,-,.,.,.,
C[C@H]1CCN2C[C@]34C[C@@]5(C(=O)Nc6c5ccc5c6OC=CC(C)(C)O5)C(C)(C)C3C[C@]12C(=O)N4C (some centres undefined),.,-,.,.,-,.,
Cc1ccc(-n2c(C)cc(-c3nnc4n3CCCCC4)c2C)cc1,.,.,.,.,-,.,HSD17B4 inh=-;ALDH1A1 counter=?
CN=c1nc(-c2ccccc2)n(-c2ccccc2)s1,.,?,.,.,.,22.4µM,
CCN(C(=O)C1CCN(S(=O)(=O)c2ccc3c(c2)CCCN3C(C)=O)CC1)c1cccc(C)c1,-,-,-,-,-,.,
CC(C)(O)CNc1ncc(-c2ccnc(Nc3ccncc3)n2)c(CC2CC2)n1,.,.,.,.,-,.,
Cc1ccc(NC(=O)N2CCN(c3nc(N)nc4sc(-c5cccnc5)nc34)CC2)cc1,.,-,.,.,-,-,
Cc1ccc(CN(C)c2ncnc3ccc(-c4ccc(C(=O)O)o4)cc23)o1,.,.,.,.,-,.,CLK4 inh=0.519µM
Cc1ccc(NC(=O)Nc2nnc(SCC(=O)N3CCCCC3)s2)cc1,-,-,?,-,-,.,
Cc1[nH]c(/C=C2\C(=O)Nc3cc(-c4ccccc4)ccc32)c(C)c1CCC(=O)O,.,-,.,.,?,-,
COc1ccc2nc(-c3cc(OC)c(OC)c(OC)c3)cc(C(=O)NCC(=O)Nc3ccc(C(C)=O)cc3)c2c1,.,-,.,.,-,?,
Cc1nnc(-c2cnn(C)c2N)n1CCc1cccs1,.,.,.,.,-,.,
